Data: PubChem BioAssay (NCI)
The panel holds about 79,000 compounds, 15% with a hit somewhere; the sample as a whole holds those more often. Activity calls are given as the source filed them. No stated cut-off is given here; in the data, active means growth inhibition above about 70%; inactive means the rest.

Legend:
[1] = NCI Yeast Anticancer Drug Screen. Data for the rad50 strain (AID 155);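 further: 0% = growth of vehicle-only cultures of the same strain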; settings: S. cerevisiae rad50 strain growth inhibition; at 50.0 µM; hits give high values
How it was run: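 Cells are treated with compound, grown, and their growth is then scored against vehicle-only cultures of the same repair-deficient yeast strain.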

[2] = NCI Yeast Anticancer Drug Screen. Data for the mec2-1 strain (AID 157); settings: S. cerevisiae mec2-1 strain, at 50.0 µM, hits give high values
How it was run: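 Readout is yeast growth inhibition, normalised to vehicle-treated controls, in the mec2-1 strain exposed to compound.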

[3] = NCI Yeast Anticancer Drug Screen. Data for the sgs1 mgt1 strain (AID 161);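 further: 0% = growth of cultures given vehicle only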; settings: S. cerevisiae sgs1 mgt1 strain, at 50.0 µM, hits give high values
How it was run: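 This yeast growth screen uses a strain with defined DNA-repair lesions; compound-treated growth is compared with vehicle-treated growth.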

[4] = NCI Yeast Anticancer Drug Screen. Data for the cln2 rad14 strain (AID 165);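 further: 0% = growth equal to vehicle treated cultures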; settings: S. cerevisiae cln2 rad14 strain, at 50.0 µM, hits give high values
How it was run: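 Relative to vehicle controls, growth inhibition of compound-treated cln2 rad14 yeast was recorded.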

[5] = NCI Yeast Anticancer Drug Screen. Data for the bub3 strain (AID 167); settings: S. cerevisiae bub3 mutant strain, at 50.0 µM, hits give high values
How it was run: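 Part of a panel of yeast mutants defective in DNA damage repair or cell cycle regulation. Each strain is grown with compound, and inhibition is calculated relative to solvent-treated cultures.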

[6] = NCI Yeast Anticancer Drug Screen. Data for the mlh1 rad18 strain (AID 175); settings: S. cerevisiae mlh1 rad18 strain growth inhibition; at 50.0 µM; hits give high values
How it was run: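 Test agents were incubated with a yeast strain of defined genotype (DNA damage repair defect). Inhibition of growth was derived by comparison with vehicle-exposed cultures.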

Measured: growth inhibition

CCCOC(=O)CCl
inactive: [1] 15.4% | [2] 15.2% | [3] 30.1% | [4] 5.25% | [5] 5.15% | [6] 20.3%

COc1ccccc1CN1CCN(Cc2ccccc2OC)C1c1ccc(N(CCCl)CCCl)cc1
inactive: [1] -9.8% | [2] -9.05% | [3] -14.7% | [4] -32.5% | [5] -1.9% | [6] -4.1%

Cc1cccnc1NN=O
inactive: [1] -8.25% | [2] -23.9% | [3] -23.8% | [4] 10% | [5] -20.2% | [6] 13.6%

[N-]=[N+]=CC(=O)c1ccc(Cl)cc1
inactive: [1] 34.5% | [2] 28.4% | [3] 14% | [4] -16.5% | [5] 50.1% | [6] 52.2%

CC1N=C(c2ccccc2)C2(c3ccccc3)C(C)N12 (configuration not stated)
inactive: [1] -7% | [2] 6.8% | [3] -7.7% | [4] -29.2% | [5] -10.3% | [6] 5.85%

COc1cc(N=Nc2ccc([N+](=O)[O-])cc2)ccc1N(CCCl)CCCl
inactive: [1] -8.55% | [2] -13.2% | [3] -16.9% | [4] 11.2% | [5] -10.6% | [6] 12.8%

O=C(Oc1cc(Cl)c(S(=O)(=O)F)cc1Cl)c1ccc([N+](=O)[O-])cc1
active: [1] 78.2% | [2] 86% | [3] 90.2% | [5] 73.5% | [6] 89.9%
inactive: [4] 64.8%

O.O=[N+]([O-])O.[NH2-].[NH2-].[Pt+2]
inactive: [1] 22.9% | [2] 20.4% | [3] 8.6% | [4] 15.2% | [5] 4.55% | [6] 31.4%

O=C([O-])c1ccccc1[SH2+].[Cr+3].[NH-]CC[NH-].[NH-]CC[NH-].[O-][Cl+3]([O-])([O-])O
inactive: [1] 11.9% | [2] -1.95% | [3] -11.8% | [4] -19.4% | [5] 1.35% | [6] -26.4%

COc1ccc(S(=O)(=O)F)cc1N
inactive: [1] -18.6% | [2] -32.5% | [3] -21.6% | [4] 4.35% | [5] -14.3% | [6] -22.4%

COC(c1ccccc1)(c1ccccc1)C1C(c2ccccc2)N1C1CCCCC1 (configuration not stated)
inactive: [1] 46.1% | [2] -5.3% | [3] 43.5% | [4] -1.3% | [5] -5.1% | [6] 22.8%

O=C(Nc1ccc(S(=O)(=O)F)cc1)/C(=C\c1ccc([N+](=O)[O-])cc1)c1cccc(Cl)c1
inactive: [1] 12.4% | [2] 4.3% | [3] -18.2% | [4] 31.4% | [5] -0.7% | [6] 11.1%

COc1cc(C2c3cc4c(cc3OC(O)C2C)OCO4)cc(OC)c1O (configuration not stated)
inactive: [1] -13.2% | [2] -49.9% | [3] -23.9% | [4] 8.25% | [5] -2.9% | [6] -5.75%

O=C(NCCO)c1cc([N+](=O)[O-])cc([N+](=O)[O-])c1
inactive: [1] -37.9% | [2] -4.25% | [3] -1.25% | [4] -25.9% | [5] -11.7% | [6] 3.4%

c1cc(C[N+]23CN4CN(CN(C4)C2)C3)cs1
inactive: [1] -5.75% | [2] 14.2% | [3] 3.95% | [4] -7.65% | [5] 1.55% | [6] -13.7%

COc1cc2c(ccc3c4cc(OC)c(OC)cc4c[n+](C)c23)cc1O
inactive: [1] -21.7% | [2] -17.9% | [3] -9.9% | [4] 16.4% | [5] -23.8% | [6] -65.8%

[CH3][Sn]([CH3])([Br])[CH2]CCBr
inactive: [4] 48.5%
active: [1] 84.2% | [2] 88.1% | [3] 89.2% | [5] 95% | [6] 96.5%

CC1C(C)(C)P(=O)(Oc2cccc3cccnc23)C1(C)C (configuration not stated)
inactive: [2] 64.7% | [4] 64.6% | [6] 57.2%
active: [1] 83.3% | [3] 84.5% | [5] 99%

COc1ccc(CC(C)NO)cc1 (configuration not stated)
inactive: [1] -16.2% | [2] 8.8% | [3] -11.9% | [4] 11.7% | [5] 2.35% | [6] -32.5%

CN(C)/N=C/c1c[nH]c2ccccc12
inactive: [1] -13.9% | [2] -13.8% | [3] -20.1% | [4] 0.5% | [5] -17.7% | [6] -8.4%

COC(=O)c1ccccc1N
inactive: [1] 13.5% | [2] 1.95% | [3] -0.55% | [4] -29.5% | [5] -2.9% | [6] -6.75%

O=NNc1cccnc1
inactive: [1] -1.05% | [2] -17.1% | [3] -2.35% | [4] 4.45% | [5] -4.8% | [6] -38%

O=S(=O)(O)O.[In]
inactive: [1] 22.2% | [2] 41.6% | [3] 39.1% | [4] 10.1% | [5] 26.5% | [6] 15.1%

NC(=O)CCl
inactive: [1] 6% | [2] -0.8% | [3] -2.6% | [4] -1.45% | [5] 12.4% | [6] -12.9%

CCC(OC(=O)C1C(C=C(C)C)C1(C)C)c1cc2c(cc1Cl)OCO2 (configuration not stated)
inactive: [1] -8.05% | [2] -19.1% | [3] -7.3% | [4] -13.3% | [5] -10.7% | [6] -20.8%

CCC1CN1CCC(=O)Nc1ccccc1 (configuration not stated)
inactive: [1] -2.8% | [2] -13.1% | [3] -14.2% | [4] -35.2% | [5] -17.6% | [6] 6.3%

C#CCN(C)C(=O)N(CC#C)N=O
inactive: [1] 15.2% | [2] -4.95% | [3] 1.75% | [4] -11% | [5] -6.55% | [6] -23.4%

CN(C)C(=O)CCCc1ccc(N(CCCl)CCCl)cc1
inactive: [1] 19.6% | [2] -1.85% | [3] 5.3% | [4] 9.55% | [5] -0.9% | [6] 9.6%

CNC(=O)O/N=C(\SC)C(=O)N(C)C
inactive: [1] -39.9% | [2] -27.2% | [3] -5.05% | [4] -31.2% | [5] -3.1% | [6] -1.05%

O=[N+]([O-])c1ccc(SN2C3CCCCC32)c([N+](=O)[O-])c1 (configuration not stated)
inactive: [1] 3.85% | [2] 11.7% | [3] 6.1% | [4] 7.85% | [5] 11.8% | [6] 22.7%

O=NN1CCN(N=O)CC1
inactive: [1] 4.9% | [2] -0.6% | [3] 6.3% | [4] 8.95% | [5] -0.6% | [6] 28.1%

N#CN=C(N)NC#N
inactive: [1] 24.1% | [2] 12.9% | [3] 7.3% | [4] 0.55% | [5] 13.8% | [6] 17.1%

COc1ccc([As]=O)cc1N (configuration not stated)
inactive: [1] 4.8% | [2] 18.1% | [3] 8.75% | [4] 7.25% | [5] -7.45% | [6] -10.5%

C[N+](C)(C)CC1CCCC(C[N+](C)(C)C)C1=NO (configuration not stated)
inactive: [1] 24.9% | [2] 12.1% | [3] -4.85% | [4] 19.7% | [5] -1.5% | [6] 20.6%

Cc1cccc(C#N)c1
inactive: [1] 3.55% | [2] -26.1% | [3] 1.2% | [4] -1.4% | [5] -7% | [6] -0.05%

CP(C)(=S)P(C)(C)=S
inactive: [1] 10.8% | [2] 6.05% | [3] 14.6% | [4] -9.1% | [5] 3.05% | [6] -18.5%

O=[N+]([O-])c1ccc(OCc2ccc(S(=O)(=O)F)cc2Cl)c(Cl)c1
inactive: [1] 1.45% | [2] -2.95% | [3] -3.15% | [4] 20.6% | [5] -3.55% | [6] -3.6%

COc1cc(C2c3cc4c(cc3OC(C)(O)C2C)OCO4)cc(OC)c1OC (configuration not stated)
inactive: [1] 8.8% | [2] -1.15% | [3] 9.85% | [4] -25.4% | [5] -16.9% | [6] 15.2%

CN(C1CCCC1)C1CCCC1
inactive: [1] -27.1% | [2] -25.9% | [3] -24.1% | [4] 5.3% | [5] 2.25% | [6] -7.7%

CCC1(CCO)C(=O)NC(=O)NC1=O
inactive: [1] -1.6% | [2] -48.9% | [3] -0.4% | [4] -12.2% | [5] -14.8% | [6] -2.7%

Cc1cc(CCl)c(O)c(CCl)c1
inactive: [1] -22.1% | [2] 0.5% | [3] -4.7% | [4] -49.7% | [5] -18.9% | [6] 22.5%

CC(=O)CC(C)=O.CC(=O)CC(C)=O.[Cl][Sn][c]1ccccc1
inactive: [1] 40.8% | [2] 23.7% | [3] 49.6% | [4] 8.4% | [5] 35.1% | [6] 57.5%
